Shown are actives, neighbours in structure and some others; about 5.9% of the full set was active somewhere.
TrxR1 substrate: substrates of rat thioredoxin reductase 1. O89049. purified TrxR1 substrate turnover, NADPH consumption readout. Potency, µM (highest dose often 114 µM). 0.01% of 390,000 active; also: nearly all actives have a fitted effect of over 50% in size
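Rat TrxR1, dispensed at 90 nM, was prereduced with 400 uM NADPH (final) for 5 min at ~22 deg C, then incubated with compound 15 min before 400 uM selenite. A first-read NADPH fluorescence drop versus no-compound background flagged substrates.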
RORg inh: blocks mouse ROR gamma transcriptional activity; 5.4% of 310,000 active; Drosophila S2 Gal4-RORgamma UAS-luciferase reporter, 20 h; AID 2551; Potency, µM (doses to about 53.6 µM), most hits filed as inhibitors; also: nearly all actives have a fitted effect of over 60% in size
Target sequence (P51450 whole entry, looked up, the tested form may be a part): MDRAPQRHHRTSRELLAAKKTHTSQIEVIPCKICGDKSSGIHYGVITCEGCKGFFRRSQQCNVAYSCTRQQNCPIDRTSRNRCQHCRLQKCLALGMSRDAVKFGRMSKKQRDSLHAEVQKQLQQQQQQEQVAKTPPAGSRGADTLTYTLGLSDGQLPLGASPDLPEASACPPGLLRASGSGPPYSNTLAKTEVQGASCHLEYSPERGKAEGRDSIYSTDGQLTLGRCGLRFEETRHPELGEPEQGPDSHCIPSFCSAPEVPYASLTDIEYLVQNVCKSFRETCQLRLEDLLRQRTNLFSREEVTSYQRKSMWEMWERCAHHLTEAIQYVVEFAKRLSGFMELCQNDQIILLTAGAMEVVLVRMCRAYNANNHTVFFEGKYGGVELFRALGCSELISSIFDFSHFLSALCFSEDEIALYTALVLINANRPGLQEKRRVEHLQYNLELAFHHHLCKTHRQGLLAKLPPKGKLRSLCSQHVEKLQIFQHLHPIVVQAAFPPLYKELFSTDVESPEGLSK
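Luminescence from a UAS-regulated Photinus luciferase reporter in stably transfected Drosophila Schneider cells is measured; decreased signal marks ROR gamma inhibition. Fusion expression is induced by 700 uM copper sulfate for 20 hr.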
GALK inh: galactokinase (human) inhibition. AID 1868. Potency, µM (titrated, usually from 57.5 µM), hits mostly inhibitors. Purified GALK, Kinase-Glo residual ATP luminescence. P51570. 0.007% of 270,000 active
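ATP-depletion format; final 35 uM ATP, 100 uM D-galactose, 5 nM enzyme; pH 8.0 HEPES/Mg2+ buffer; 60 min RT; luminescence read 10 min after detection reagent.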
FBPA coupling cs: coupling enzyme interference in Giardia aldolase counter-screen | activity change, negative = inhibition, % at 58.2 µM, hits read low | 0.67% of 290,000 active | coupling enzyme system counterscreen, AmpLite Red fluorescence | AID 2472; in the data active = activity change below about -30%
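Counterscreen of the coupled detection system alone, without aldolase: glyceraldehyde-3-phosphate coupling enzymes plus AmpLite Red readout. Compounds at 57.5 uM final, 10 min RT preincubation, 20 min RT reaction, fluorescence 525/598 nm.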
TrxR1 inh: inhibitors of rat thioredoxin reductase 1. O89049. recombinant rTrxR1, NADPH fluorescence consumption, selenite substrate. Potency, µM (doses to about 114 µM), actives largely listed as inhibitors. 1% of 390,000 active. AID 588453; also: nearly all actives have a fitted effect of over 65% in size
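Rat TrxR1 (90 nM in the dispensed reagent) was pre-reduced with 400 uM NADPH for 5 min at room temperature, then incubated with compound for 15 min. After 400 uM selenite was added, NADPH fluorescence (Ex 340/Em 450 nm) was followed for 8 min.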
Gal4-VP16 FLuc: inhibits Gal4-VP16 luciferase reporter, ROR gamma counter-screen. Drosophila S2 Gal4-VP16 UAS-luciferase, luminescence, 20 h. AID 2546. Potency, µM (titrated, usually from 53.6 µM), most hits filed as inhibitors. 3.5% of 310,000 active;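 also: Gal4-VP16 expression switched on by copper sulfate through the metallothionein promoter; nearly all actives have a fitted effect of over 50% in size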
Hits are given with their value; i = inactive; ? = inconclusive; nt = no result shown; [ ] = another dose, or the depositor's remark. Unless noted, calls follow the shape of the dose curve; as a rule, active = well fitted curve in the direction sought with a large enough effect; inconclusive = small, poorly fitted or top-dose-only effect, or another doubt; inactive = no such curve, though single readings can be large; an effect the other way counts as inactive or inconclusive.

SMILES | TrxR1 substrate | RORg inh | GALK inh | FBPA coupling cs | TrxR1 inh | Gal4-VP16 FLuc
CC(/C=C/c1ccccc1)=N\NC(=O)c1ccncc1 | i | 7.1µM | i | i | i | 11µM
O=C(O)c1ccc2c3c(ncnc13)-c1ccccc1C2=O | i | ? | i | i | 10µM | i
S=C(NCc1ccc2[nH]c3c(c2c1)CCCC3)Nc1ccccc1 | i | 1.78µM | nt | i | i | 10µM
CCn1cc(C(=O)O)c(=O)c2cnc(N3CCN(C(=S)NC(=O)c4ccc(OC)cc4)CC3)nc21 | i | i | i | i | i | i
Cc1ccc(/C=C/C(=O)NC(=S)Nc2ccccc2C(=O)NC2CCCCC2)cc1 | i | ? | i | i | i | i
O=C(NNS(=O)(=O)c1ccccc1)c1ccc([N+](=O)[O-])cc1 | i | i | i | i | i | i
Cc1ccc(Cl)cc1NC(=S)NCc1cccn1C | i | 7.08µM | i | i | i | 7.94µM
CC1CC(C)CN(CCCn2c(=S)[nH]c3ccccc3c2=O)C1 (stereo not drawn) | i | ? | i | i | i | ?
Cc1ccccc1NC(=O)NCc1ccccn1 | i | nt | nt | nt | i | nt
CCn1c(C)nc2cc(C(=O)NNC(=S)Nc3ccccc3OC)ccc21 | i | 13µM | i | i | i | i
S=C(NCCc1ccccc1)Nc1ccc(Br)cc1 | i | 5.01µM | nt | i | i | ?
CCOC(=O)N1N=C(C)CC1(O)c1ccccc1 (stereo not drawn) | i | i | i | i | i | i
C[C@H]1C=C(C(=O)N2CCN(Cc3ccc4c(c3)OCO4)CC2)O[C@@H](OCc2ccc(CO)cc2)C1 | i | i | i | i | i | i
COc1cccc(-c2nnc(-c3ccc(C(F)(F)F)cc3)o2)c1 | i | i | i | i | i | i
Cc1cc(C)c2[nH]c(=O)c(C(c3nnnn3C(C)(C)C)N3CCN(C(=O)c4ccco4)CC3)cc2c1 (stereo not drawn) | i | i | i | i | 16µM | i
COC(=O)c1cccc(Oc2nc3c(c(=O)n(C)c(=O)n3C)n2Cc2ccc(C)cc2)c1 | i | nt | nt | nt | i | nt
CCOc1ccccc1N1CCN(C(=O)c2cc3ccccc3cc2OC)CC1 | i | nt | nt | nt | i | nt
CCCNc1nc2c(c(=O)n(C)c(=O)n2C)n1CCc1ccccc1 | i | ? | i | i | i | ?
CC(C)NC(=O)N1CCC2(CC1)CCN(C(=O)c1ccncc1)CC2 | nt | i | nt | i | nt | i
CN(C)CCn1c(NC(=O)c2ccc(Cl)cc2)nc2ccccc21 | i | 1.1µM | i | i | i | 1.4µM
CC(C)(C)c1ccc(/C=N/NC(=O)c2ccccn2)cc1 | i | 10µM | i | i | i | i
COC(=O)N/N=C/c1cc(C)n(-c2ccccc2)c1C | i | i | i | i | i | i
C=C(C)COc1ccc(-c2[nH]ncc2Oc2cccc(OC)c2)c(O)c1 | i | 6.3µM | i | i | i | ?
CCCCCOC(=O)c1ccc(NC(=O)c2cccc(NC(=O)c3ccccc3C(=O)O)c2)cc1 | i[2.29 µM] | i | i | i | i | i
CCCCC(=O)NC(=S)Nc1ccc(Cl)c(C(=O)O)c1 | i | i | i | i | i | i
SMILES | TrxR1 substrate | RORg inh | GALK inh | FBPA coupling cs | TrxR1 inh | Gal4-VP16 FLuc
CCCC1S/C(=N/N=C/c2cccs2)NC1=O (stereo not drawn) | i | 0.22µM | i | i | i | 0.4µM
COc1ccc(CCNC(=S)Nc2ccccc2C)cc1 | i | 5µM | i | i | i | 20µM
Cc1ccnc(NS(=O)(=O)c2ccc(NC(=O)c3ccc(S(=O)(=O)N4CCCC4)cc3)cc2)n1 | i | i | i | i | i | i
Cc1cccc(NC(=O)CSCc2nc3c(nnn3Cc3ccc(F)cc3)c(=O)[nH]2)c1C | i | i | i | i | i | i
Nc1cc(N)c(OCC(F)(F)F)cc1OCC(F)(F)F | i | i | i | -50 | 0.32µM | i
CCOC(=O)c1sc(NC(=O)CSc2n[nH]c(-c3ccccc3)n2)c(C#N)c1C | i | 1.3µM | i | i | ? | 5.6µM
CNc1oc(-c2ccc(Cl)cc2)nc1C#N | i | ? | i | i | 40µM | i
C/C(=N\Nc1ccc(S(=O)(=O)N2CCCCC2)cn1)c1cccc(Br)c1 | i | nt | nt | nt | i | nt
O=C(Nc1ccc(C(=O)OCc2cc(=O)n3c4c(sc3n2)CCCC4)cc1)c1ccc(Cl)cc1 | i | nt | nt | nt | i | nt
O=C(Nc1ccc([N+](=O)[O-])cc1)C(=O)Nc1cccc(C(=O)O)c1 | i | 0.35µM | nt | i | i | 1µM
CC(C)C[C@H](NC(=O)c1[nH]cnc1C(=O)N[C@H](C)c1ccccc1)C(=O)OC(C)(C)C | i | 5µM | i | i | i | 5.6µM
O/N=C/c1ccccc1Oc1ccccc1 | i | i | i | i | i | i
CCNS(=O)(=O)c1ccc(NC(=S)NCc2ccco2)cc1 | i | i | i | i | i | i
O=C(CCCOc1ccccc1)NCCc1nc2ccccc2[nH]1 | i | i | i | i | i | i
O=C(NC(NC(=S)Nc1ccccc1)C(Cl)(Cl)Cl)c1cccc(Cl)c1 (stereo not drawn) | i | 11µM | i | i | i | ?
CCCC(=O)NC(=S)Nc1ccccc1F | i | 4µM | nt | i | i | ?
CC(=O)c1cccc(NC(=O)NNC(=O)CCC(=O)Nc2ccc(C)c(C)c2)c1 | i | i | i | i | i | i
Cc1cc(C)c(NS(=O)(=O)c2cccc3cccnc23)c(C)c1 | i | i | i | i | i | i
COc1cc(C(=O)NC(=S)NC(C)C)cc(OC)c1OC | i | 7.9µM | nt | i | i | ?
Cc1ccc(S(=O)(=O)CCC(=O)N2CCN(c3ccccc3O)CC2)cc1 | i | nt | nt | nt | i | nt
CN(C)CCCN1C(=O)c2cccc3c([N+](=O)[O-])ccc(c23)C1=O | i | 1.41µM | i | i | ? | 1.12µM
Cc1cccc(C)c1NC1=NC(=S)N(c2ccc(C(=O)O)cc2)C12CCCCC2 | i | i | i | i | i | i
Cc1ccc(C)c(-n2cc[nH]c2=S)c1 | i | 11µM | i | i | i | ?
COc1ccc(N2C(=O)CC(SCC(=O)O)C2=O)cc1 (stereo not drawn) | i | i | i | i | i | i
O=C1c2ccccc2NC(c2ccc(-c3ccc(F)cc3)o2)N1O (stereo not drawn) | i | nt | nt | nt | i | nt
SMILES | TrxR1 substrate | RORg inh | GALK inh | FBPA coupling cs | TrxR1 inh | Gal4-VP16 FLuc
Cc1ccc2nc(NC(=O)CNS(=O)(=O)c3ccc(Br)s3)sc2c1 | i | i | i | i | i | i
COc1ccc(N2C(=O)CCC(C(=O)O)C2c2ccccc2OC)cc1 (stereo not drawn) | i | i | i | i | i | i
CC(=O)c1cccc(NC(=S)NC(=O)c2ccccc2)c1 | i | 8.9µM | i | i | 35µM | ?
COCCNC(=O)c1noc2c1CCc1cc(OC)ccc1-2 | i | i | i | i | ? | ?
Nc1nonc1-n1nnc(C(=O)N/N=C/c2cc(Br)cs2)c1-c1ccccc1 | i | 6.31µM | i | i | i | 5.01µM
CN(/N=C/c1ccc2c(c1)OCO2)c1ccccc1 | i | i | i | i | i | 18µM

Screening results as filed in PubChem BioAssay.
